# Results from PubChem BioAssay (NCI).
# The panel holds about 83,000 compounds, 20% with a hit somewhere; the sample as a whole holds those more often.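 Single-concentration screen, 48 h exposure, 96-well plates. Endpoint: percent growth. Below 10 = active.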 A number with no mark means an inactive call. Active and inactive are the calls of the source.
# Legend:
# Assay in all cases: NCI-60 one-dose screen, 48 h (100 = growth as untreated, 0 = no growth, -100 = all killed)
# SR leukemia = settings: 10 µM
# RPMI-8226 leukemia = settings: 10 µM
# OVCAR-8 ovarian = settings: 10 µM
# OVCAR-5 ovarian = settings: 10 µM
# OVCAR-4 ovarian = settings: 10 µM
# SK-OV-3 ovarian = settings: 10 µM
# IGROV1 ovarian = settings: 10 µM
# OVCAR-3 ovarian = settings: 10 µM
# HS 578T breast = settings: 10 µM
# NCI/ADR-RES ovarian = settings: 10 µM
# T-47D breast = settings: 10 µM
# BT-549 breast = settings: 10 µM
# MDA-MB-435 melanoma = settings: 10 µM
# SW-620 colon = settings: 10 µM
# MCF7 breast = settings: 10 µM unless noted
# HCT-116 colon = settings: 10 µM
# HCC-2998 colon = settings: 10 µM
# KM12 colon = settings: 10 µM
Compound,growth (SR leukemia),growth (RPMI-8226 leukemia),growth (OVCAR-8 ovarian),growth (OVCAR-5 ovarian) [%],growth (OVCAR-4 ovarian),growth (SK-OV-3 ovarian),growth (IGROV1 ovarian),growth (OVCAR-3 ovarian),growth (HS 578T breast),growth (NCI/ADR-RES ovarian),growth (T-47D breast),growth (BT-549 breast) [%],growth (MDA-MB-435 melanoma),growth (SW-620 colon) [%],growth (MCF7 breast),growth (HCT-116 colon),growth (HCC-2998 colon) [%],growth (KM12 colon)
COc1ccccc1NC(=O)c1cc2cc(Br)ccc2cc1O,-5.13% (active),-29.6% (active),9.55% (active),104,18.7%,1.19% (active),-46% (active),4.13% (active),6.12% (active),5.05% (active),9.84% (active),18.8,10.2%,10.9,-2.37% (active),3.77% (active),20.1,9.92% (active)
O=C(O)C(O)c1ccccc1 (stereo unspecified),94.7%,113%,105%,103,98.6%,109%,107%,112%,110%,105%,95.1%,97.1,108%,107,99.1%,96.7%,103,99.3%
N#CCc1ccc([N+](=O)[O-])cc1,105%,109%,89.5%,119,111%,101%,135%,117%,98%,106%,98.6%,102,114%,94.5,89.8%,109%,101,109%
C/C(=N\NC(=O)c1ccccc1N)c1ccccc1O,35.3%,52.1%,18.2%,52.2,6.68% (active),58.3%,36.3%,12.4%,97.8%,26.7%,25.2%,72.2,57.8%,31.6,5.19% (active),7.72% (active),67.5,46.3%
COc1cc(CN)ccc1O,89.5%,81%,102%,95.5,108%,93.8%,78.7%,105%,102%,94.2%,94.5%,95,99.5%,103,83.7%,103%,86.3,104%
CCOC(=O)CNN,106%,110%,96.1%,112,106%,108%,112%,108%,105%,112%,104%,108,108%,99.2,97.9%,107%,106,101%
CCO/C=C1\SC(=S)N(c2cccc(C)c2)C1=O,87.9%,92.4%,101%,106,100%,88.7%,107%,104%,103%,109%,93.2%,114,103%,103,90.5%,109%,106,103%
COc1cc(/C=C(\C#N)C(=O)c2ccccc2)ccc1OCc1ccccc1,109%,107%,108%,103,106%,107%,91.1%,101%,97.5%,98.4%,105%,94.9,101%,99.4,96.6%,104%,89.8,99.1%
C#CC(C(C)C)N(CCO)CCCC (stereo unspecified),101%,101%,105%,92.4,101%,106%,115%,111%,102%,110%,100%,112,98.6%,107,93.9%,104%,111,109%
CN(C)Cc1cc(C(C)(C)CC(C)(C)C)ccc1O,87.7%,95.7%,106%,98.5,86.5%,94.5%,85.7%,88.4%,106%,91.5%,86.4%,100,107%,109,95.4%,89.3%,96.5,104%
COc1cc2nn(-c3ccccc3N)nc2cc1OC,111%,100%,97.1%,99.6,97.7%,102%,89%,112%,92.6%,97.9%,93.6%,81.3,96.8%,105,90.7%,103%,95.8,103%
c1cc2cccc3c4cccc5cccc(c(c1)c23)c54,108%,113%,112%,106,95.5%,94.1%,125%,108%,112%,108%,90.2%,104,111%,108,84%,103%,96.7,104%
CN(C)c1ccc2nc3ccc(=N)cc-3sc2c1,12%,6.67% (active),3.37% (active),80.1,-8.03% (active),95.9%,49.4%,6.65% (active),99.6%,3.53% (active),19.1%,51.6,-59.8% (active),23.5,23.9%,16.7%,67.4,38%
O=[N+]([O-])c1cccc(C(F)(F)F)c1,127%,107%,106%,97,103%,106%,105%,117%,103%,106%,105%,103,107%,92.6,85.4%,99.1%,103,119%
CC(=O)OC1CC2C(C)(C)OC3CC(=O)OCC32C2CCC3(C)C(=CCC3c3ccoc3)C12C (stereo unspecified),91.1%,72.8%,108%,95.9,105%,108%,58.2%,93.8%,93.6%,124%,88.3%,126,97.8%,112,87.8%,106%,80.7,98.9%
O=c1c2ccccc2c(Br)c(Br)c2ccccc12,64.4%,88.5%,96.6%,113,82.1%,109%,91.4%,108%,107%,60.5%,53.5%,82.4,77.6%,29.8,101%,17.8%,103,105%
CCOC(=O)CCCC(=O)OCC,102%,113%,103%,101,101%,96.7%,102%,102%,96.2%,106%,96.4%,104,106%,102,97.9%,97.9%,105,99.6%
CCCCC(CC)COC(C)=O (stereo unspecified),103%,110%,102%,103,100%,101%,112%,105%,106%,99.2%,97.2%,107,105%,104,96%,108%,105,101%
Cc1ccccc1N=C(c1ccccc1)C1C(=O)c2ccccc2C1=O,27%,59.9%,97.4%,103,101%,61.8%,55.3%,71.9%,83%,80.2%,40.4%,42.6,27%,84.3,55.2%,46.4%,104,–
